In PubChem BioAssay (NCATS) one finds Potency, activity change, negative = inhibition and outcome data, which are given here for seven compounds.

Test [1] concerns the target Lysosomal acid glucosylceramidase (Homo sapiens) (UniProt P04062). Put plainly: Glucocerebrosidase-p2 (AID 348; in the data active = potency below about 10 µM; also: potency is read from the fitted curve at half-maximal effect). The settings on record: purified GBA, blue fluorogenic substrate, 40 min. The method in brief:
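Compounds titrated from 0.6 nM upwards against 0.2 nM enzyme in pH 5.9 citric acid/KH2PO4, taurocholate, tween-20; blue fluorogenic substrate 80 uM, 40 min room temperature, stopped and read Ex 365/Em 440 for AC50.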

The nature of test [2]: AP1 Signaling Pathway (AID 357; active = well fitted curve in either direction with a large enough effect, not every such curve was filed as active;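 also: ME-180 reporter cells stimulated with EGF at its EC50 level; % is scaled to controls: 0 for no effect and ±100 for the full control effect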). Conditions: ME-180 AP-1-bla reporter, EGF-induced, beta-lactamase ratio, 5 h; at 7.69 µM (top of the series) unless noted. The method in brief:
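Cells are seeded overnight, exposed to compound titrations and an EC50 level of EGF for 5 hours at 37 °C, then loaded with CCF4 dye for 2.5 hours. Beta-lactamase activity under the AP-1 element is read as a blue/green ratio.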

Test [3] concerns the target Cytochrome P450 1A2 (Homo sapiens) (UniProt P05177). Nature of the test: p450-cyp1a2 (AID 410; calls by dose curve; also: potency is read from the fitted curve at half-maximal effect). The method in brief: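 20nM CYP1A2 with 100uM Luciferin-ME (at Km) in 100mM KPO4; compound preincubated 10 min, NADPH regeneration added, 60 min at room temperature. Luciferin quantified by luminescence after detection reagent; normalized to 57 uM furafylline.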
Test [4] in a line: NFAT Signaling Pathway (AID 444; active = well fitted curve in either direction with a large enough effect, not every such curve was filed as active;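 also: carbachol stimulus at about its EC50 of 1 µM final; % is scaled to controls: 0 for no effect and ±100 for the full control effect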). The settings on record: Jurkat NFAT-bla M1, carbachol, beta-lactamase ratio, 5 h; at 7.69 µM (top of the series) unless noted. The method in brief:
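Jurkat cells with NFAT-driven β-lactamase reporter and co-expressed M1 receptor, stimulated with carbachol (final 1 uM, ~EC50), compound titration, 5 h at 37 °C. CCF4 loaded 1 h at RT; 460/530 nm ratio gave %activity and AC50.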

Test [5] in a line: Stat Signaling Pathway (AID 446; active = well fitted curve in either direction with a large enough effect, not every such curve was filed as active;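 also: ME-180 cervical cancer cells given 40 pM IL-6 alongside compound; SIE-controlled beta-lactamase reporter measured as 460/530 nm FRET emission ratio; % is scaled to controls: 0 for no effect and ±100 for the full control effect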). The method, boiled down:
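Screening format detects activators and inhibitors alike: ME-180 SIE-bla cells stimulated at 40 pM IL-6 for 5 hrs with compound, then dual-emission beta-lactamase read at 405 nm excitation.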

For test [6], the target named is Glucocorticoid receptor (Homo sapiens) (UniProt P04150). Nature of the test: GR-GFP Redistribution (AID 450;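 active = compounds whose dose series gives a full or clear partial fitted curve of increased nuclear translocation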; also: potency is read from the fitted curve at half-maximal effect). Conditions: U2OS GR-GFP nuclear translocation, laser cytometry, 2 h.
The target is the same in test [7]. Put plainly: GR-EFC Redistribution (AID 451; calls by dose curve; also: potency is read from the fitted curve at half-maximal effect). The settings on record: CHO-K1 GR-EFC translocation, beta-gal luminescence, 2 h. The method in brief: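 CHO-K1 cells expressing nuclear EA and GR-ED fragments of b-gal; compounds titrated up to 46 uM final, 2 h at 37 C. GR nuclear translocation read as complemented b-gal luminescence after 1 h RT detection.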
Test [8] has as its target Mitogen-activated protein kinase 10 (Mus musculus) (UniProt Q61831). Put plainly: JNK3 AlphaScreen Assay (AID 530; active = well fitted curve in either direction with a large enough effect, not every such curve was filed as active;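 also: kinase came from lysate of stimulated human HepG2 cells; signal reports phosphorylation of biotinylated GST-cJun 1-79 at Ser73 with 10 µM ATP; % is scaled to controls: 0 for no effect and ±100 for the full control effect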). The method, boiled down:
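Pre-activated (IL-1β/TNFα) JNK3 in HepG2 lysates phosphorylates biotin-GST-cJun(1-79), 10 uM ATP; anti-phospho-cJun(Ser73) AlphaScreen read at room temperature, pH 7.6 Tris buffer. Compounds pre-incubated 15 min as titrations.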

The target of test [9] is Dual specificity protein kinase CLK4 (Homo sapiens) (UniProt Q9HAZ1). Nature of the test: qHTS Assay for Inhibitors of CDC-like Kinase 4 (Kinase-Glo Assay) (AID 1770). Also: nearly all actives have a fitted effect of over 65% in size. Also: potency is read from the fitted curve at half-maximal effect. The method, boiled down: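 Recombinant human Clk4 (25 nM) phosphorylated RS repeat peptide (100 uM) with 1 uM ATP in Tris pH 7.5/MgCl2/EGTA/DTT/Triton buffer for 4.5 h at room temperature. Residual ATP was quantified by Kinase-Glo luciferase luminescence.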

For test [10] the target is unchanged. Put plainly: qHTS Assay for Inhibitors of CDC-like Kinase 4 (ADP-Glo Assay) (AID 1771). Also: nearly all actives have a fitted effect of over 70% in size. Also: potency is read from the fitted curve at half-maximal effect. The method, boiled down: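 25 nM Clk4 with 100 uM RS repeat peptide and 1 uM ATP (final) in buffer with 2 mM MgCl2, 0.5 mM EGTA, 2.5 mM DTT, 0.01% Triton X-100; 1 h at room temperature; ADP-Glo luminescence for ADP formed.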
On the technique in general: qHTS replaces the single test concentration by a dilution series.

Test [11] concerns the target 3',5'-cyclic-AMP phosphodiesterase 4B (Homo sapiens) (UniProt Q07343). Put plainly: qHTS Assay for Inhibitors of PDE-IV (AID 607; active = well fitted activation curve with a large enough effect in the main read-out, with a control signal flat, not every such curve was filed as active; also: % of control where 0% means no effect). The method in brief: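 The readout is membrane depolarisation from a cAMP-sensing CNG channel, detected with a potential dye at ex 535/em 590. Cells were HEK293-derived (endogenous PDE-IV) at 1000 cells/well, titrated up to 22.9 uM final.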

In test [12] the target is Cytochrome P450 3A4 (Homo sapiens) (UniProt P08684). Nature of the test: qHTS Assay for Activators of Cytochrome P450 3A4 (AID 885). Also: nearly all actives have a fitted effect of over 65% in size. The method in brief:
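Steps: enzyme/substrate mix dispensed; compound added, 10 min RT; NADPH regeneration solution added, 60 min RT; luciferin detection buffer stops reaction; 20 min later luminescence measured.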

Test [13] has as its target Dual specificity protein kinase CLK4 (Homo sapiens) (UniProt Q9HAZ1). Nature of the test: qHTS Assay for Inhibitors of CDC-like Kinase 4 (ADP-FP Assay) (AID 1795). Also: nearly all actives have a fitted effect of over 60% in size. Also: potency is read from the fitted curve at half-maximal effect. The method in brief: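 Recombinant human Clk4 (6.25 nM) phosphorylated RS repeat peptide (100 uM) with 1 uM ATP in Tris pH 7.5/MgCl2/EGTA/DTT/Triton buffer for one hour. ADP was quantified by Transcreener competitive fluorescence polarization against an ADP calibration curve.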

The target in test [14] is Ubiquitin carboxyl-terminal hydrolase 1 (Homo sapiens) (UniProt O94782). Nature of the test: Inhibitors of USP1/UAF1: Pilot qHTS (AID 504865).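 Also: rhodamine fluorescence freed from ubiquitin-rhodamine substrate followed over time; top concentration of the series differs between compounds; % is scaled to controls: 0 for no effect and ±100 for the full control effect; nearly all actives have a fitted effect of over 35% in size.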 The method in brief: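 USP1/UAF1 complex (1nM) preincubated with compound 15 min at room temperature, then Ub-Rho substrate (150nM final) added. Fluorescence read kinetically at 480/540 nm, 6 reads every 60 seconds. Buffer: 50mM HEPES pH 7.8, 0.5mM EDTA, 0.1 mg/ml BSA, 1mM TCEP, 0.01% Tween-20.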

The target of test [15] is Cytochrome P450 3A4 (Homo sapiens) (UniProt P08684). Put plainly: qHTS Assay for Inhibitors and Substrates of Cytochrome P450 3A4 (AID 884). Also: potency is read from the fitted curve at half-maximal effect; nearly all actives have a fitted effect of over 50% in size. The method in brief:
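20 nM human CYP3A4 with 25 uM Luciferin-PPXE (at KM) in 200 mM KPO4, preincubated 10 min with compound; NADPH regeneration started a 60 min RT reaction. Luciferin detected by luminescence, normalized to 57 uM ketoconazole as full inhibition.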

The target in test [16] is Cytochrome P450 2C19 (Homo sapiens) (UniProt P33261). Put plainly: qHTS Assay for Inhibitors and Substrates of Cytochrome P450 2C19 (AID 899). Also: potency is read from the fitted curve at half-maximal effect; nearly all actives have a fitted effect of over 60% in size. The method, boiled down:
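5 nM human CYP2C19 with 10uM Luciferin-H EGE (at KM) in 50mM KPO4, compound preincubated 10 min at 37C, then NADPH regeneration for 60 min at 37C. Luciferin read by luminescence after detection reagent; normalized to 57uM ketoconazole as full inhibition.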

Test [17] has as its target Cytochrome P450 2D6 (Homo sapiens) (UniProt P10635). Put plainly: qHTS Assay for Inhibitors and Substrates of Cytochrome P450 2D6 (AID 891). Also: potency is read from the fitted curve at half-maximal effect; nearly all actives have a fitted effect of over 60% in size. The method, boiled down: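 Human CYP2D6 (5 nM) with 30 uM Luciferin-ME EGE (at Km) in 100 mM KPO4, compound preincubated 10 min, then NADPH regeneration system for 60 min at room temperature. Luciferin read by luminescence; normalized to 1.43 uM quinidine.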

A number with no mark means an inactive call. Results filed as inconclusive are left out. Active and inactive are the calls of the source. Unless noted, calls follow the shape of the dose curve; as a rule, active = well fitted curve in the direction sought with a large enough effect; inconclusive = small, poorly fitted or top-dose-only effect, or another doubt; inactive = no such curve, though single readings can be large; an effect the other way counts as inactive or inconclusive.

Sequence of Cytochrome P450 1A2 (Homo sapiens) (P05177 whole entry, looked up): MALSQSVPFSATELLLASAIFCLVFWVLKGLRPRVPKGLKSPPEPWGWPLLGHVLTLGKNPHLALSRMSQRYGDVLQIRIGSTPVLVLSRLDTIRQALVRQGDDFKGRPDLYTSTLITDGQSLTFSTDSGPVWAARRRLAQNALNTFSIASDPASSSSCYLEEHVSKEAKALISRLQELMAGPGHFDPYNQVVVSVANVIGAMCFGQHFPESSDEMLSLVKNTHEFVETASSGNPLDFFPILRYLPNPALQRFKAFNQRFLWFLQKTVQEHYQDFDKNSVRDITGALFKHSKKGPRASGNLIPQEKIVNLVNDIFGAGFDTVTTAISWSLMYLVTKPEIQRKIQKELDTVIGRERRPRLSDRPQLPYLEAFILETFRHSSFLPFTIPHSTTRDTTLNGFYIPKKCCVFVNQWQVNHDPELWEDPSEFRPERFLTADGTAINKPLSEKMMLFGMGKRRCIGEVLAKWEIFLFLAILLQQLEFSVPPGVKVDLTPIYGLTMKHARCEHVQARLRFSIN
Sequence of Ubiquitin carboxyl-terminal hydrolase 1 (Homo sapiens) (O94782 whole entry, looked up): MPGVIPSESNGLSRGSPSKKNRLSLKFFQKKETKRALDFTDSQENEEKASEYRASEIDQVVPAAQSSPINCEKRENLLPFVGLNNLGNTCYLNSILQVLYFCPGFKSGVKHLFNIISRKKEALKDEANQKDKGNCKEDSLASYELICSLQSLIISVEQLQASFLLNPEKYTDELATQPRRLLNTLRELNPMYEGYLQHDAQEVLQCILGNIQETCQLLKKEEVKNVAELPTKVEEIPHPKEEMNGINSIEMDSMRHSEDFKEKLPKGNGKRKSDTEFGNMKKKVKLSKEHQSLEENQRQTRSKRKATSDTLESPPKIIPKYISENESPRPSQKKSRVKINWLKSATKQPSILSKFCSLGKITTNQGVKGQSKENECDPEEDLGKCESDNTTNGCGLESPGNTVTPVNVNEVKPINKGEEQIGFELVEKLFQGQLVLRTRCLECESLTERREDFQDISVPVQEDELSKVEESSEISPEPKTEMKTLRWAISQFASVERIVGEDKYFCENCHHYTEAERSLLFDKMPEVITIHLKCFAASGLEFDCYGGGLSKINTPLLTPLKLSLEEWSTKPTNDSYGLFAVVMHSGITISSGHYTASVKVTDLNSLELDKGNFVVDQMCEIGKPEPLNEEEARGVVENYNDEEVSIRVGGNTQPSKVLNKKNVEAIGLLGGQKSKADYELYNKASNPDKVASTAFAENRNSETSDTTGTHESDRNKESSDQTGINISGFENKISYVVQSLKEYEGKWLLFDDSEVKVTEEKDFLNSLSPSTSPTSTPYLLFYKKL
Sequence of Glucocorticoid receptor (Homo sapiens) (P04150 whole entry, looked up, the tested form may be a part): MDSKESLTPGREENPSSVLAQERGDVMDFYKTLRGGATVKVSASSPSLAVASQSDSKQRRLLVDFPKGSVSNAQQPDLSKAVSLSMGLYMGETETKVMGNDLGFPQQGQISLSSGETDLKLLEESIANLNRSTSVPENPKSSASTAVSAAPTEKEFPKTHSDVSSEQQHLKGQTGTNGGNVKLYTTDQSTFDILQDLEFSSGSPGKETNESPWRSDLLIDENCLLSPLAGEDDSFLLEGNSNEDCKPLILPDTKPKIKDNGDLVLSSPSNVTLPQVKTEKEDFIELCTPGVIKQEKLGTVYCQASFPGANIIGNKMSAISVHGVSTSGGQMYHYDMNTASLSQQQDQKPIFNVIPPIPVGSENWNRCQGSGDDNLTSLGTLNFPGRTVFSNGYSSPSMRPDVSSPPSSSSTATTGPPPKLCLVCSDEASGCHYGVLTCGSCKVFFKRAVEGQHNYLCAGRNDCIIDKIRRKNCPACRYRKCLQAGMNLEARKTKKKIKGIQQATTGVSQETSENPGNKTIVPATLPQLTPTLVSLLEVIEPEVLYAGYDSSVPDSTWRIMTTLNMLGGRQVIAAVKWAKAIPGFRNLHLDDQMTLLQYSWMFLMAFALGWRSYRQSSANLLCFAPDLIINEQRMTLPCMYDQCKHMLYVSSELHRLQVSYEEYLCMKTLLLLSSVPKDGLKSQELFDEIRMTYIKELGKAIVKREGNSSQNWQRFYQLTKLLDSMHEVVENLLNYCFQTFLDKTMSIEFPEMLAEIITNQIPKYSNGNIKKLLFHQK
Sequence of Cytochrome P450 3A4 (Homo sapiens) (P08684 whole entry, looked up): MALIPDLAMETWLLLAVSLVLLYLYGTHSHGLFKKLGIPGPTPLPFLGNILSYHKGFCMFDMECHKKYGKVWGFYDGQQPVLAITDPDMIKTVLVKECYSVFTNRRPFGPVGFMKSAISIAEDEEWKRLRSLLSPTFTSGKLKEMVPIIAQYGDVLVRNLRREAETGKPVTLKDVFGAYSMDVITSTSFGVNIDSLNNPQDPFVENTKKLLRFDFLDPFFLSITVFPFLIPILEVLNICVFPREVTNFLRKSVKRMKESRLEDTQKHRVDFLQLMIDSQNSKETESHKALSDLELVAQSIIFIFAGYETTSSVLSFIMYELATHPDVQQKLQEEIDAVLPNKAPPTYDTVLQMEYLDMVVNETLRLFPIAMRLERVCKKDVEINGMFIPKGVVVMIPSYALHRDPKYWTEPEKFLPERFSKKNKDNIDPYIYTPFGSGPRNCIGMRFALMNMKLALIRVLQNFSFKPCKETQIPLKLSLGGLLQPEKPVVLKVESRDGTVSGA
Sequence of 3',5'-cyclic-AMP phosphodiesterase 4B (Homo sapiens) (Q07343 whole entry, looked up): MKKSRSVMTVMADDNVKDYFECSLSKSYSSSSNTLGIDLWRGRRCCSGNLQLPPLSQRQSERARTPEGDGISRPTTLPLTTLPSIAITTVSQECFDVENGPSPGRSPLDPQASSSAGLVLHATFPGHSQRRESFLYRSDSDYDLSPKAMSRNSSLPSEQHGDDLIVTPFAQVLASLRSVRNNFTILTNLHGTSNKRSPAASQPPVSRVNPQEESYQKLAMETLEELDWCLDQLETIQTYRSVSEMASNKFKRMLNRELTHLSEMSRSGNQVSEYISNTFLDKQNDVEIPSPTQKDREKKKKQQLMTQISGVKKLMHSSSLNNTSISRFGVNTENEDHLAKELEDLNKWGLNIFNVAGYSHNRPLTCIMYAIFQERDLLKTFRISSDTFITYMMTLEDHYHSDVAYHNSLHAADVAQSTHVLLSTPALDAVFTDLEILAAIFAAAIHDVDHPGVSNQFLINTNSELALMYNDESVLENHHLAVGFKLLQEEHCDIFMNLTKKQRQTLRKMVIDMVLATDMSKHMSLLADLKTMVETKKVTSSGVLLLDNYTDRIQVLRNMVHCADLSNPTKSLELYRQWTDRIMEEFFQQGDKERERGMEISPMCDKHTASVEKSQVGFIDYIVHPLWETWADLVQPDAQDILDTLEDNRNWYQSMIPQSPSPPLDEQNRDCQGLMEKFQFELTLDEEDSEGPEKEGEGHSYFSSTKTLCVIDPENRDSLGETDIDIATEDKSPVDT
Sequence of Dual specificity protein kinase CLK4 (Homo sapiens) (Q9HAZ1 whole entry, looked up): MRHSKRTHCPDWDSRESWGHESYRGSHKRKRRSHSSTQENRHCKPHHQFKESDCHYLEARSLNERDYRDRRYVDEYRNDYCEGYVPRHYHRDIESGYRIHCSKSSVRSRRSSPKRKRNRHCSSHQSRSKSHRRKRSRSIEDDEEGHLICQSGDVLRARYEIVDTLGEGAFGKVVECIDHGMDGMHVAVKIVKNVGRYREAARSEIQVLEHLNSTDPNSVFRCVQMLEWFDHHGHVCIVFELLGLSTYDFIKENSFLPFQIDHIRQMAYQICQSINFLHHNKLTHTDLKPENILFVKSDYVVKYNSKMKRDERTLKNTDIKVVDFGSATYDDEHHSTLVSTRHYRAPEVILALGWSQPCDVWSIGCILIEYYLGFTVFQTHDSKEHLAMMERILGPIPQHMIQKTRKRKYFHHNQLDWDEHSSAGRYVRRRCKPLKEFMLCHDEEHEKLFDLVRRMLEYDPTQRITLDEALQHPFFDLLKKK
Sequence of Lysosomal acid glucosylceramidase (Homo sapiens) (P04062 whole entry, looked up): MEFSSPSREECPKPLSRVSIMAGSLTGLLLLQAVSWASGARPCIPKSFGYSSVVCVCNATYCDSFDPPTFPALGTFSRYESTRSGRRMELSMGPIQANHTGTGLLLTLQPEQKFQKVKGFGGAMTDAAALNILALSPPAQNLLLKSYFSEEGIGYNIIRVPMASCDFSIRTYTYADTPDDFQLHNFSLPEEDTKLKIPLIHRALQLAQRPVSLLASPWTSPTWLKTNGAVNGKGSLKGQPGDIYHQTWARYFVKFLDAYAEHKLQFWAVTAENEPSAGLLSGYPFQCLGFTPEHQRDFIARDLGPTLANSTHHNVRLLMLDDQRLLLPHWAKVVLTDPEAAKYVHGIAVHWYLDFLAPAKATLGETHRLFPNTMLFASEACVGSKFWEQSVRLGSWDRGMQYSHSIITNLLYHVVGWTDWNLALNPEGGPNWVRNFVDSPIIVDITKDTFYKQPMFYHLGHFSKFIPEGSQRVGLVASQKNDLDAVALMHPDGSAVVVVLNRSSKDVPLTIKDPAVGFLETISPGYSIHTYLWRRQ
Sequence of Cytochrome P450 2C19 (Homo sapiens) (P33261 whole entry, looked up): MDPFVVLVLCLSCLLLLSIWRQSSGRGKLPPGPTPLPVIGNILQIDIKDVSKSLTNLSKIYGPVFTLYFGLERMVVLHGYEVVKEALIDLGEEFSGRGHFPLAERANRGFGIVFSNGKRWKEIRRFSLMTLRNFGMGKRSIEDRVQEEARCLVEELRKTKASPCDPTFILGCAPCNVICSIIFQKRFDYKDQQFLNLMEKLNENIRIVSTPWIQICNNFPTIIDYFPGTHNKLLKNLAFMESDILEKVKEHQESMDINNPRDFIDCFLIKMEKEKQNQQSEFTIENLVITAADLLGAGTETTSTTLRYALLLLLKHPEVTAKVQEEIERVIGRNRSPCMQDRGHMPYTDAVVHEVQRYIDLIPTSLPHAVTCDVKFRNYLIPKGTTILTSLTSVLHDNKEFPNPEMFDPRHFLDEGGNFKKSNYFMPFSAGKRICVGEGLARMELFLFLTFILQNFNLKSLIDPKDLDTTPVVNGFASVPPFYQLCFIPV

`Cc1noc(C)c1-c1nc(N2CCN(C)CC2)c2ccccc2n1`: the Potency was over 11.4 µM in [1]; 0.316 µM (active) in [3]; over 46 µM in test [6]; over 46 µM in [7]; 15.8 µM (active) in test [9]; 28.2 µM (active) in [10]. Further, the activity change, negative = inhibition in test [2] was 28.9%; in [4], -5.52%. The result in test [5] was inactive. Moreover, the Potency result in test [8] is “inactive”.
For the compound `Cc1cnc(CNc2ncnc3ccc(-c4ccc(N(C)C)cc4)cc23)cn1`, the Potency was 1 µM (active) in test [3]; over 46 µM in test [6]; over 46 µM in test [7]; 8.91 µM (active) in test [9]; 11.2 µM (active) in [10]. Besides, in [4], the activity change, negative = inhibition was 5.72%. Besides, the result in test [5] and in [12] was inactive. The Potency entry in test [11], in [13] and in test [14] was “inactive” each time.
For the compound `COc1ccc2[nH]cc(CCNc3ncncc3-c3ccoc3)c2c1`, the Potency in [1] was over 11.4 µM; in test [6], over 46 µM; in test [7], over 46 µM; in test [9], 14.1 µM (active); in test [10] it was 15.8 µM (active); in test [13] it was 3.55 µM (active). Moreover, the activity change, negative = inhibition in test [4] is -12%. Further, the outcome in test [5] was inactive. Further, the Potency entry in test [8], in test [11] and in test [14] was “inactive” in each case.
As for `O=c1c(CCc2ccccc2)nc2cncnc2n1Cc1ccccc1`, the activity change, negative = inhibition in test [4] was -4.57%. In test [5], the call was inactive. Also, the Potency in [6] and in test [7] was over 46 µM throughout. In addition, the Potency result in test [9], in test [10], in test [13] and in test [14] was “inactive” each time.
Consider `CN1CCN(c2ncnc3ccc(-c4cccc(C#N)c4)cc23)CC1`, for which the Potency in test [1] was over 11.4 µM; in test [3], 1.26 µM (active); in test [6], over 46 µM; in test [7], over 46 µM; in test [9], 15.8 µM (active); in [10], 15.8 µM (active). The activity change, negative = inhibition in test [2] is -0.311%; in [4], -4.66%. Further, the call in [5] and in [12] was inactive. Further, the Potency result in test [8] and in test [14] was “inactive” each time.
With `COc1ccc2[nH]cc(CCNc3cc(-c4cccc(C#N)c4)ncn3)c2c1`, the Potency in [1] is over 11.4 µM; in [3], 0.794 µM (active); in [6] it was over 46 µM; in test [7], over 46 µM; in [15], 3.98 µM (active); in test [16], 7.94 µM (active). Also, the Potency in [9] was 25.1 µM (active); in test [10], 31.6 µM (active). Also, in test [2], the activity change, negative = inhibition is -15.9%. For the same compound, the compound was called inactive in test [5] and in test [12]. Moreover, the Potency entry in test [8], in test [11] and in test [14] was “inactive” in each case.
As for `COc1ccccc1CNc1ncncc1-c1ccccc1Cl`, the activity change, negative = inhibition in test [2] was -2.69%; in test [4], -21.7%. For the same compound, the Potency in test [3] is 10 µM (active); in [6] it was over 46 µM; in test [7] it was over 46 µM; in test [17] it was 2 µM (active); in test [16], 1.26 µM (active). Further, the outcome in [5] and in test [12] was inactive. Moreover, the Potency entry in test [8], in test [11], in test [9], in test [10], in [13] and in test [14] was “inactive” in each case.
